From PubChem
Most compounds without a hit are left out; they make up all but 2% or so of the library.
CHRM4 PAM: CHRM4 positive allosteric modulation | P08173 | CHO-K1 hM4/Gqi5, Fluo-8 calcium fluorescence, ACh EC20; 0% = ACh EC20, 100% = maximal ACh | activation, % at 3 µM | actives 0.4% (n = 360,000) | AID 624126;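 active = activation above its plate's cutoff, the mean activation of sample wells plus 3 SD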
Target sequence (P08173 whole entry, looked up): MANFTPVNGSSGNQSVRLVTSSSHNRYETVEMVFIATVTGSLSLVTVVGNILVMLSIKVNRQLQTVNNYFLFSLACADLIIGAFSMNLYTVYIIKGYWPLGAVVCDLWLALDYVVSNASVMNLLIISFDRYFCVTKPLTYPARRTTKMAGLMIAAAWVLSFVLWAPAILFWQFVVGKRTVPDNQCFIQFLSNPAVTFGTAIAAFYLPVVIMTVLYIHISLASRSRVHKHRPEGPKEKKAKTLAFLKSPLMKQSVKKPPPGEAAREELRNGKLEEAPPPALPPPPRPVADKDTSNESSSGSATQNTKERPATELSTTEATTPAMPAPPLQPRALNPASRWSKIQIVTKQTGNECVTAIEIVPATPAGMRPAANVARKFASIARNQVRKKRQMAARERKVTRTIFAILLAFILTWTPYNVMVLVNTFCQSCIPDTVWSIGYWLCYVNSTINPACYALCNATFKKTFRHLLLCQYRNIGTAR
CHO-K1 Ca antag: counter-screen for M1 antagonists: effect in parental CHO-K1 cells; ATP-induced calcium, Fluo-8 fluorescence; inhibition, % at 3 µM; actives 0.6% (n = 360,000);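 active = inhibition above a per-plate cutoff, the plate's mean sample inhibition plus 3 SD, cut at about 24% in these data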
CHRM4 antagonist: CHRM4 antagonism in calcium assay | inhibition, % at 3 µM | AID 624125 | P08173 | CHO-hM4 cells, ACh EC80, Fluo-8 calcium fluorescence | actives 0.73% (n = 360,000);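 active = inhibition above its plate's cutoff, the mean inhibition of sample wells plus 3 SD, cut at about 27% in these data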
M1 ag parental: counter-screen for M1 agonists: effect in parental CHO-K1 cells; Fluo-8 calcium fluorescence; scaled to maximal ATP response, vehicle zero; activation, % at 3 µM; actives 0.48% (n = 360,000); in the data active = activation above about 15%;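 also: untransfected CHO-K1 host cells lacking M1 receptor as counterscreen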
M4 ag: agonists of human muscarinic M4 receptor (CHRM4); P08173; AID 624127; CHO-K1 hM4/Gqi5, Fluo-8 calcium fluorescence; vehicle 0%, full acetylcholine response 100%; activation, % at 3 µM; actives 0.14% (n = 360,000);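 active = activation above the run mean over all test wells plus 3 SD, cut at about 32% in these data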;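 also: peak over basal fluorescence ratio per well then scaled between controls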
M1 PAM parental: M1 PAM counterscreen hit in parental CHO-K1 cells; activation, % at 3 µM; ATP EC20, Fluo-8 calcium fluorescence; 0% at ATP EC20, 100% at ATP max; actives 0.02% (n = 360,000);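 active = activation above the run cutoff, the mean activation of all test compounds plus 3 SD, cut at about 40% in these data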;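 also: peak over basal fluorescence ratio in a 140 s read after ATP addition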
Large screens that a line does not name were inactive.

COc1cccc(N2CCN(c3ncnc4c3cnn4-c3ccc(C)cc3C)CC2)c1	CHRM4 antagonist 47
CC1Cc2nc(SCC(=O)NCc3ccccc3)n(Cc3ccccc3)c(=O)c2S1 (centres undefined)	CHRM4 antagonist 38
COc1cc(-c2nc3ccccn3c2NCc2ccccc2)ccc1SC1CCCCC1	CHRM4 antagonist 27
C[C@H](NC(=O)c1nc[nH]c1C(=O)NCC(=O)OCc1ccccc1)c1ccccc1	CHRM4 antagonist 28
O=C(c1ccco1)N1CCN(Cc2cc(=O)c(OCc3ccc([N+](=O)[O-])cc3)co2)CC1	CHRM4 antagonist 31
O=C(COc1cccnc1[N+](=O)[O-])Nc1c(Cl)cccc1Cl	none
Cc1ccc(Cc2c(-c3ccc(F)cc3)nc3c(Cl)cc(C(F)(F)F)cn23)cc1	none
CN1CCN(c2ncccc2S(=O)(=O)N2CCCCC2)CC1	CHRM4 antagonist 69
CSc1ccc(/C=N/NC(=O)CN2CCN(Cc3ccc(C)cc3)CC2)cc1	CHRM4 antagonist 42
O=C(CSc1nnc(Cc2cccs2)n1-c1ccccc1)NCc1ccc2c(c1)OCO2	none
C#CCOCCOCCOCCNc1nc(N2CCN(C(=O)CCCCCCCCCCNC(=O)[C@H]([C@@H](C)CC)n3cc(CCCCN=C(N)N)nn3)CC2)nc(N2CCN(C(=O)CCCCCCCCCCNC(=O)[C@H](CO)n3cc(CCCCCN)nn3)CC2)n1	CHRM4 antagonist 34
O=C(Nc1nc2c(F)cc(F)cc2s1)C1CC1	CHO-K1 Ca antag 31
O=C(CNC1CCCCC1)N1CCc2ccccc2C1	CHRM4 antagonist 30.4
CCc1c(O)nc(SCC(=O)Nc2nc3ccccc3s2)n(C2CCCCC2)c1=O	none
C[C@H]1CN([C@@H](C)CO)C(=O)CCCn2nncc2CO[C@@H]1CN(C)C(=O)Nc1cccc2ccccc12	none
COC(CNC(=O)c1ccc2c(c1)ncn2-c1ccc(C)cc1C)OC	M1 ag parental 18
O=C(NCC1COc2ccccc2O1)C1CCCN(S(=O)(=O)c2cccc3nsnc23)C1 (centres undefined)	none
Cc1ccccc1C(=O)Nc1ccc(-c2nc3ccc(C(=O)c4ccccc4)cc3[nH]2)cc1	CHO-K1 Ca antag 34, CHRM4 antagonist 36
COc1ccccc1C(=O)OCC(=O)NC(C)CCc1ccccc1 (centres undefined)	none
Cc1nc(N)c(Cc2ccc(Cl)cc2Cl)c(N)n1	M4 ag 36
COc1ccc(CCNC(=O)c2cc3c(C)nccc3[nH]c2=O)cc1OC	none
Cc1c(/C=N/NC(=O)c2sc3ccccc3c2Cl)cnn1C	CHO-K1 Ca antag 26
COc1ccc(-c2nc3ccc(C)cn3c2Cc2cccc(Cl)c2)cc1OC	none
O=C(Nc1cccnc1)Nc1ccc(F)c(Cl)c1	M1 ag parental 16
CN(C/C=C/c1ccccc1[N+](=O)[O-])Cc1ccccc1	CHRM4 antagonist 35
CCOc1cccc(C(=O)N2CCCCC2c2cccnc2)c1 (centres undefined)	none
COc1ccc(NC(=O)CC2C(=O)N(c3ccc(F)cc3)C(=S)N2NC(=O)c2ccccc2)cc1 (centres undefined)	none
Cc1ccc(-n2c(Cl)c(Cl)nc(Cl)c2=O)cc1	CHRM4 antagonist 36.8
Cc1cc(=O)[nH]c(NN=C2CCC(C(C)(C)C)CC2)n1 (centres undefined)	M1 ag parental 19.3
COc1ccc(-c2nc3c(Cl)cc(C(F)(F)F)cn3c2Cc2cccc(F)c2)cc1OC	none
O=C1CCCC2=C1C1c3ccccc3C(=O)N1c1ccc(C(=O)c3ccccc3)cc1N2 (centres undefined)	CHO-K1 Ca antag 24.2
Cc1ccc(S(=O)(=O)N2CCC(N3CCN(C)CC3)CC2)cc1Cl	CHRM4 antagonist 27.6
COc1ccccc1Nc1nc2ccccc2n1C	CHRM4 antagonist 44
Cn1c(Br)nc2c1c(=O)n(CC(O)COc1ccccc1)c(=O)n2C (centres undefined)	M4 ag 34.3
CCCCN1C(=O)C(CC(=O)NC2CCCC2)CC(C(=O)N(CC)CC)=C1C (centres undefined)	CHO-K1 Ca antag 26
CCC(Sc1nc2ccsc2c(=O)n1Cc1ccc(C(=O)O)cc1)C(=O)Nc1ccc(Cl)cc1 (centres undefined)	none
O=C(Nc1cccc(CNCCc2c[nH]c3ccccc23)c1)c1ccccc1Cl	M1 ag parental 26.8
COc1cc(C2NC(=O)NC(C)=C2C(C)=O)ccc1O (centres undefined)	none
C/C(=N\NC(=O)c1cc(C)oc1C)c1ccc(N2CCOCC2)cc1	none
O=S(=O)(c1ccc(F)cc1)N1CCC(N2CCCC2)CC1	CHO-K1 Ca antag 40.0
COC(=O)c1cnc(NC(=O)C2(C)CCCN(C(C)=O)C2)s1 (centres undefined)	none
CCc1nc(OCC(=O)c2ccccc2)c(C#N)c2c1COC(C)(C)C2	CHO-K1 Ca antag 25.0
Cc1cc(C)nc(SCC(=O)OCC(=O)N(C)c2c(N)n(Cc3ccccc3)c(=O)[nH]c2=O)n1	none
CC1(c2ccc(Cl)cc2Cl)NC(=O)N(CC(=O)NCCC2=CCCCC2)C1=O (centres undefined)	none
O=c1onc(-c2ccccc2)n1Cc1ccc([N+](=O)[O-])cc1	none
CCCCNc1c(-c2ccc(OC)c(SC3CCCCC3)c2)nc2cc(C)ccn12	CHRM4 antagonist 28.6
COc1ccc(N2CCN(C(C)C(=O)N(C)Cc3ccccc3)CC2)cc1 (centres undefined)	none
COc1ccc(NC2CCCCC2NS(=O)(=O)c2ccc(C)cc2)cc1 (centres undefined)	none
C[C@H](NC(=O)c1cc2cc(Cl)ccc2n1C)C(=O)N[C@@H](C(=O)O)c1ccccc1	none
O=C(CSc1ccc2nnc(CCNC(=O)c3ccccc3)n2n1)Nc1ccc(F)cc1F	none
Cc1ccc(C(=O)NCc2ccco2)cc1Br	CHRM4 PAM 19.6
O=C(COC(=O)c1cc(Cl)ccc1O)NC(=O)NCc1ccccc1	none
CSCC[C@H](N)C(=O)N1CCC(C(=O)N[C@H](C(=O)NCc2ccccc2F)C(C)C)CC1	none
COc1ccccc1C(=O)N1CCN(C(=O)[C@H]2O[C@@H](n3ccc(=O)[nH]c3=O)[C@H](O)[C@@H]2O)CC1	CHRM4 PAM 21
CC1CCCN(S(=O)(=O)c2ccc(NC(=O)CN3CCN(C)CC3)cc2)C1 (centres undefined)	none
CC1Cc2nc(SCC(=O)c3ccccc3)n(Cc3ccccc3)c(=O)c2S1 (centres undefined)	none
Cc1ccccc1N1C(=O)c2cccc3c(N(C)CCO)ccc(c23)C1=O	M1 ag parental 16.5
COc1ccc(C(=O)O)cc1S(=O)(=O)N(CCc1ccccc1)Cc1ccccc1	none
Cn1c(=O)c2cc(NC(=O)OCCF)ccc2n1Cc1cccc(C(F)(F)F)c1	none
Cc1cc(Cl)ccc1NC(=O)c1ccc2c(c1)CCN2S(C)(=O)=O	none
CCc1nc2c(OCCOc3ccccc3)cccn2c1N(C)C(=O)C1CC1	none
Nc1ccc(/C=C/C(=O)c2cccs2)cc1	M1 ag parental 22
Nc1ccc(N(CCO)CCO)cc1	CHO-K1 Ca antag 100.2
